Assay results taken from ChEMBL document CHEMBL4303097 (2020).
Whole data set: some 1,500 compounds, median “Inhibition index” near 0.17, cut for the highest 2% near 1.3. What follows is part of a selection rich in the highest values, with near analogues and random picks from the rest.

System: SARS-CoV-2
Experiment: Inhibition of cell viability relative to arbidol control (inhibition index > 1 indicates higher activity) measured by fluorescence (OD590nm) in Vero E6 cells infected with SARS-CoV-2 (strain BavPat1) at MOI 0.002 after 72hrs
Format: functional, Chlorocebus sabaeus, Vero C1008

Question: With `CC(C)(C(=O)O)c1ccc(C(O)CCCN2CCC(C(O)(c3ccccc3)c3ccccc3)CC2)cc1.Cl` (configuration not stated) [FEXOFENADINE HYDROCHLORIDE] as the compound, how does the Inhibition index read?
Answer: 0.6767

Question: With `CC(C)n1c(/C=C/[C@H](O)C[C@H](O)CC(=O)[O-])c(-c2ccc(F)cc2)c2ccccc21.[Na+]` as the compound, how does the Inhibition index read?
Answer: -0.06663

Question: How did the Inhibition index turn out when `COc1cc(C)c(/C=C/C(C)=C/C=C/C(C)=C/C(=O)O)c(C)c1C` [ACITRETIN] was run?
Answer: 0.2609

Question: `CC(COc1ccccc1)NC(C)C(O)c1ccc(O)cc1.Cl` (configuration not stated) [ISOXSUPRINE HYDROCHLORIDE] was tested. Which Inhibition index did it give?
Answer: -0.02068

Question: How did the Inhibition index turn out when `C[C@]12C/C(=C\O)C(=O)C[C@@H]1CC[C@@H]1[C@@H]2CC[C@@]2(C)[C@H]1CC[C@]2(C)O` was run?
Answer: 1.738

Question: For `C[C@]12CC[C@@H]3c4ccc(O)cc4CC[C@H]3[C@@H]1CCC2=O` [ESTRONE], which Inhibition index is on record?
Answer: 0.9303

Question: With `Clc1cc(Cl)c(OCC#CI)cc1Cl` [HALOPROGIN] as the compound, how does the Inhibition index read?
Answer: -0.09794

Question: `CCSc1ccc2c(c1)N(CCCN1CCN(C)CC1)c1ccccc1S2.O=C(O)/C=C\C(=O)O` was tested. Which Inhibition index did it give?
Answer: -0.4349

Question: Which Inhibition index does the source give for `CCN(CC)CCOC(=O)C(c1ccccc1)c1ccccc1.Cl` [ADIPHENINE HYDROCHLORIDE] here?
Answer: 0.1368

Question: `CCOc1ccc2nc(S(N)(=O)=O)sc2c1` [ETHOXZOLAMIDE] was tested. Which Inhibition index did it give?
Answer: 2.099

Question: How did the Inhibition index turn out when `C=C1CC[C@@]2(O)[C@H]3Cc4ccc(O)c5c4[C@@]2(CCN3CC2CC2)[C@H]1O5.Cl` [NALMEFENE HYDROCHLORIDE] was run?
Answer: 1.653

Question: Which Inhibition index does the source give for `C[C@H]1O[C@H](O[C@H]2[C@H](O)[C@@H](O)[C@@H](O[C@H]3[C@H](O)[C@@H](O)C(O)O[C@@H]3CO)O[C@@H]2CO)[C@H](O)[C@@H](O)[C@@H]1N[C@H]1C=C(CO)[C@@H](O)[C@H](O)[C@H]1O` (some centres not stated) [ACARBOSE] here?
Answer: 0.004156

Question: Which Inhibition index does the source give for `COc1cc2nc(N3CCN(C(=O)C4CCCO4)CC3)nc(N)c2cc1OC.Cl` (configuration not stated) here?
Answer: -0.01131

Question: `Cl.NC1CCN(c2nc3c(cc2F)c(=O)c(C(=O)O)cn3-c2ccc(F)cc2F)C1` (configuration not stated) was tested. Which Inhibition index did it give?
Answer: 0.1095

Question: How did the Inhibition index turn out when `CO[C@@H]1[C@@H](O[C@@H]2O[C@H](C)[C@@H](O[C@H]3C[C@@](C)(O)[C@@H](O)[C@H](C)O3)[C@H](N(C)C)[C@H]2O)[C@@H](CC=O)C[C@@H](C)[C@@H](O[C@H]2CC[C@H](N(C)C)[C@@H](C)O2)/C=C/C=C/C[C@@H](C)OC(=O)C[C@H]1OC(C)=O` was run?
Answer: 1.276

Question: How did the Inhibition index turn out when `Cl.OC(c1cc(C(F)(F)F)nc2c(C(F)(F)F)cccc12)C1CCCCN1` (configuration not stated) [MEFLOQUINE HYDROCHLORIDE] was run?
Answer: -0.1263

Question: For `CN1CCN(C(c2ccccc2)c2ccccc2)CC1.Cl` [CYCLIZINE HYDROCHLORIDE], which Inhibition index is on record?
Answer: 0.3956

Question: Which Inhibition index does the source give for `N=C(N)c1ccc(OCCCCCOc2ccc(C(=N)N)cc2)cc1.O=S(=O)(O)CCO.O=S(=O)(O)CCO` [PENTAMIDINE ISETHIONATE] here?
Answer: -0.04121

Question: How did the Inhibition index turn out when `COCC1=C(C(=O)OC(C)OC(=O)OC(C)C)N2C(=O)[C@@H](NC(=O)/C(=N\OC)c3csc(N)n3)[C@H]2SC1` (some centres not stated) [CEFPODOXIME PROXETIL] was run?
Answer: 0.5603

Question: For `CN(C)[C@@H]1C(O)=C(C(N)=O)C(=O)[C@@]2(O)C(O)=C3C(=O)c4c(O)ccc(Cl)c4[C@@](C)(O)[C@H]3C[C@@H]12.Cl` [CHLORTETRACYCLINE HYDROCHLORIDE], which Inhibition index is on record?
Answer: 0.03495

Question: With `CC(CCc1ccccc1)NC(C)C(O)c1ccc(O)cc1` (configuration not stated) [NYLIDRIN] as the compound, how does the Inhibition index read?
Answer: 1.263

Question: Which Inhibition index does the source give for `CC1(C)S[C@@H]2[C@H](NC(=O)[C@H](NC(=O)N3CCNC3=O)c3ccccc3)C(=O)N2[C@H]1C(=O)[O-].[Na+]` [AZLOCILLIN SODIUM] here?
Answer: 0.01854

Question: `CN(C)CCC(c1ccccc1)c1ccccn1.O=C(O)/C=C\C(=O)O` (configuration not stated) [PHENIRAMINE MALEATE] was tested. Which Inhibition index did it give?
Answer: 0.01395

Question: With `CC1=C(/C=C/C(C)=C/C=C/C(C)=C/C(=O)O)C(C)(C)CCC1` [TRETINOIN] as the compound, how does the Inhibition index read?
Answer: 0.999

Question: `C[C@]12COC(=O)C[C@@H]1CC[C@@H]1[C@@H]2CC[C@@]2(C)[C@H]1CC[C@]2(C)O` [OXANDROLONE] was tested. Which Inhibition index did it give?
Answer: 0.1105

Question: Which Inhibition index does the source give for `CCN1CCN(C(=O)N[C@@H](C(=O)N[C@@H]2C(=O)N3C(C(=O)O)=C(CSc4nnnn4C)CS[C@H]23)c2ccc(O)cc2)C(=O)C1=O.O.O` [CEFOPERAZONE DIHYDRATE] here?
Answer: 0.2339

Question: With `C#C[C@]1(OC(C)=O)CC[C@H]2[C@@H]3CCC4=CC(=NO)CC[C@@H]4[C@H]3CC[C@@]21CC` as the compound, how does the Inhibition index read?
Answer: -0.3327

Question: `NC12CC3CC(CC(C3)C1)C2.NC12CC3CC(CC(C3)C1)C2.O=C(O)/C=C\C(=O)O` was tested. Which Inhibition index did it give?
Answer: 0.02174

Question: Which Inhibition index does the source give for `CC(C)(C)NC[C@H](O)COc1cccc2c1CCCC2=O.Cl` [LEVOBUNOLOL HYDROCHLORIDE] here?
Answer: 0.5259

Question: `CC(=O)O.O=C(NCC1CCCCN1)c1cc(OCC(F)(F)F)ccc1OCC(F)(F)F` (configuration not stated) [FLECAINIDE ACETATE] was tested. Which Inhibition index did it give?
Answer: 0.049

Question: How did the Inhibition index turn out when `CN(C)C(=N)NC(=N)N.Cl` [METFORMIN HYDROCHLORIDE] was run?
Answer: 0.00269

Question: For `CN(C)CCC(c1ccc(Br)cc1)c1ccccn1.O=C(O)/C=C\C(=O)O` (configuration not stated) [BROMPHENIRAMINE MALEATE], which Inhibition index is on record?
Answer: 0.3833

Question: Which Inhibition index does the source give for `COCCc1ccc(OCC(O)CNC(C)C)cc1.COCCc1ccc(OCC(O)CNC(C)C)cc1.O=C(O)C(O)C(O)C(=O)O` (configuration not stated) [METOPROLOL TARTRATE] here?
Answer: 0.03331

Question: For `COc1ccc(-c2noc(CC(=O)O)c2-c2ccc(OC)cc2)cc1` [MOFEZOLAC], which Inhibition index is on record?
Answer: 0.1442

Question: For `Cl.Nc1nc2ccc(OC(F)(F)F)cc2s1`, which Inhibition index is on record?
Answer: 0.04491

Question: Which Inhibition index does the source give for `CC(=O)OCC(=O)[C@@]12OC3(CCCC3)O[C@@H]1C[C@H]1[C@@H]3CCC4=CC(=O)C=C[C@]4(C)[C@@]3(F)[C@@H](O)C[C@@]12C` [AMCINONIDE] here?
Answer: 0.9715

Question: Which Inhibition index does the source give for `CN1CCN(CCCN2c3ccccc3Sc3ccc(C(F)(F)F)cc32)CC1.Cl.Cl` [TRIFLUOPERAZINE HYDROCHLORIDE] here?
Answer: -0.1697

Question: Which Inhibition index does the source give for `Nc1ncnc2c1ncn2[C@@H]1O[C@H](COP(=O)(O)O)[C@@H](O)[C@H]1O.O` here?
Answer: 0.1161

Question: How did the Inhibition index turn out when `CC(C)=C/C(C)=N/Nc1nncc2ccccc12` [BUDRALAZINE] was run?
Answer: 1.549

Question: With `CC(=O)OCC(=O)[C@@]12N=C(C)O[C@@H]1C[C@H]1[C@@H]3CCC4=CC(=O)C=C[C@]4(C)[C@H]3[C@@H](O)C[C@@]12C` [DEFLAZACORT] as the compound, how does the Inhibition index read?
Answer: 0.4333

Question: `CC[C@]12CCCN3CCc4c(n(c5ccccc45)[C@@](O)(C(=O)OC)C1)[C@@H]32` [VINCAMINE] was tested. Which Inhibition index did it give?
Answer: 0.1041

Question: Which Inhibition index does the source give for `CC(C)(C)NC(=O)[C@H]1CC[C@H]2[C@@H]3CC[C@H]4NC(=O)C=C[C@]4(C)[C@H]3CC[C@]12C` [FINASTERIDE] here?
Answer: 0.2658

Question: `CO/N=C(\C(=O)N[C@@H]1C(=O)N2C(C(=O)OC(C)OC(C)=O)=C(COC(N)=O)CS[C@H]12)c1ccco1` (some centres not stated) [CEFUROXIME AXETIL] was tested. Which Inhibition index did it give?
Answer: 0.1456

Question: Which Inhibition index does the source give for `CC1(C)O[C@@H]2C[C@H]3[C@@H]4CCC5=CC(=O)C=C[C@]5(C)[C@H]4[C@@H](O)C[C@]3(C)[C@]2(C(=O)CO)O1` [DESONIDE] here?
Answer: 1.58

Question: Which Inhibition index does the source give for `C=C[C@H]1CN2CC[C@H]1C[C@H]2[C@H](OC(=O)OCC)c1ccnc2ccc(OC)cc12` [QUININE ETHYLCARBONATE] here?
Answer: 0.6435

Question: Which Inhibition index does the source give for `CC1=C(C(=O)O)N2C(=O)[C@@H](NC(=O)[C@H](N)c3ccc(O)cc3)[C@H]2SC1` [CEFADROXIL] here?
Answer: 0.02715

Question: With `CN1CCC(=C2c3ccccc3CCc3cccnc32)CC1.O=C(O)/C=C\C(=O)O.O=C(O)/C=C\C(=O)O` [AZATADINE MALEATE] as the compound, how does the Inhibition index read?
Answer: 0.8296

Question: With `O=C([O-])C[C@H](O)C[C@H](O)/C=C/c1c(C2CC2)nc2ccccc2c1-c1ccc(F)cc1.O=C([O-])C[C@H](O)C[C@H](O)/C=C/c1c(C2CC2)nc2ccccc2c1-c1ccc(F)cc1.[Ca+2]` [PITAVASTATIN CALCIUM] as the compound, how does the Inhibition index read?
Answer: -0.03681

Question: Which Inhibition index does the source give for `CN(C)CCCSC(=N)N.Cl.Cl` here?
Answer: 1.382

Question: For `CCC(=O)O[C@]1(C(=O)CCl)[C@@H](C)C[C@H]2[C@@H]3CCC4=CC(=O)C=C[C@]4(C)[C@@]3(F)[C@@H](O)C[C@@]21C` [CLOBETASOL PROPIONATE], which Inhibition index is on record?
Answer: 0.2335

Question: With `C[C@H]1O[C@@H](O[C@H]2[C@@H](O)C[C@H](O[C@H]3[C@@H](O)C[C@H](O[C@H]4CC[C@@]5(C)[C@H](CC[C@@H]6[C@@H]5C[C@@H](O)[C@]5(C)[C@@H](C7=CC(=O)OC7)CC[C@]65O)C4)O[C@@H]3C)O[C@@H]2C)C[C@H](O)[C@@H]1O` [DIGOXIN] as the compound, how does the Inhibition index read?
Answer: 0.2267

Question: Which Inhibition index does the source give for `CC(=O)OCC(=O)[C@@]12OC(C)(C)O[C@@H]1C[C@H]1[C@@H]3C[C@H](F)C4=CC(=O)C=C[C@]4(C)[C@@]3(F)[C@@H](O)C[C@@]12C` [FLUOCINONIDE] here?
Answer: 0.2896

Question: With `C[C@]12C=CC(=O)C=C1CC[C@@H]1[C@@H]2[C@@H](O)C[C@@]2(C)[C@H]1CC[C@]2(O)C(=O)CO` [PREDNISOLONE] as the compound, how does the Inhibition index read?
Answer: 0.3132

Question: With `Cc1ccc(/C(=C\CN2CCCC2)c2ccccn2)cc1.Cl` as the compound, how does the Inhibition index read?
Answer: 0.8569

Question: With `C[C@H](CCc1ccccc1)NC[C@H](O)c1ccc(O)c(C(N)=O)c1` [DILEVALOL] as the compound, how does the Inhibition index read?
Answer: 1.277

Question: `CC(C)OC(=O)CCC/C=C\C[C@H]1[C@H](CC[C@@H](O)CCc2ccccc2)[C@@H](O)C[C@H]1O` was tested. Which Inhibition index did it give?
Answer: 0.1555

Question: Which Inhibition index does the source give for `Nc1nc2[nH]cc(CCc3ccc(C(=O)N[C@@H](CCC(=O)[O-])C(=O)[O-])cc3)c2c(=O)[nH]1.[Na+].[Na+]` [PEMETREXED DISODIUM] here?
Answer: 0.05416
